# Whole data set: some 33,000 sequences, median “E-score (-0.5 to 0.5)” near -0.015, cut for the highest 2% near 0.3. The full list was thinned out, with the highest values kept by preference.
# Molecular target: T1, Abf1 (UniProt P14164)
# T1 sequence: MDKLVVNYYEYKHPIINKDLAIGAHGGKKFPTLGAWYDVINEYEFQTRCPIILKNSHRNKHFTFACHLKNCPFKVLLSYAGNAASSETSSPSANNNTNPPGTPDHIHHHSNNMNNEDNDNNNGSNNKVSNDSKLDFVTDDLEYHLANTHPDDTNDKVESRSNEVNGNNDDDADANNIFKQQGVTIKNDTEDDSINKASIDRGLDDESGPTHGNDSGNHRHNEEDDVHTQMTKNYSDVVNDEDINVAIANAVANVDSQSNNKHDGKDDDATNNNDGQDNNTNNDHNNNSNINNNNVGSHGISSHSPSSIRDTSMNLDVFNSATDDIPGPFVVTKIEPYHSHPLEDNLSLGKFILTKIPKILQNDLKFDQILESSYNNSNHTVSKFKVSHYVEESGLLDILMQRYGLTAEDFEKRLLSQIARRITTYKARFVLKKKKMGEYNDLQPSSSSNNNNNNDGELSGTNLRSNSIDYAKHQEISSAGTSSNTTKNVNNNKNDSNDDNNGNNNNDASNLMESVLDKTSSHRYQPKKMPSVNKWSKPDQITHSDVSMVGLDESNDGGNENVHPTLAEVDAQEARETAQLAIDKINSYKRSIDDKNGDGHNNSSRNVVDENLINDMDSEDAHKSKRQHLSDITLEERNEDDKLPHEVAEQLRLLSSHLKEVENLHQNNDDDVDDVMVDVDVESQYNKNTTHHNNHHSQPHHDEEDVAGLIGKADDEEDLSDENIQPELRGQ
# Assay: PBM E-score (8-mer binding enrichment) (E-score (-0.5 to 0.5)); higher = stronger / more preferred TF binding
# Conditions: protein concentration: 200 nM; construct: GST-full length
# Experimental: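 Universal 'all 10-mer' protein binding microarrays (Agilent AMADID 015681) probed with GST-tagged S. cerevisiae TFs (full-length or DBD) made by in vitro transcription/translation (PURExpress), about 100-200 nM. Bound TF was detected with fluorescent anti-GST. Each ungapped 8-mer (which stands for itself and its reverse complement) is scored by the PBM enrichment score (E-score), a modified Wilcoxon-Mann-Whitney statistic from -0.5 to +0.5, computed with the Universal PBM Analysis Suite. Scale: above 0.35 generally sequence-specific binding.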
row,Sequence,PBM E-score
1,CCATATCA,0.163
2,CGAGGTGA,0.129
3,TAAGATCA,0.314
4,TGCGTACA,0.0613
5,CCGCCATA,-0.072
6,ATATAAAT,0.3
7,CGCCAGAA,-0.0306
8,AAGATCGG,-0.163
9,TAAGATGA,0.182
10,AAGTACGA,0.151
11,TAATTGGA,0.141
12,AGTATAAG,0.0186
13,GAACAATC,0.0605
14,AAGTGAAT,0.16
15,CATAAGGC,0.16
16,GTACGAAA,0.376
17,ATGACCTA,0.235
18,GTGACCAC,0.175
19,ATCACGTC,0.336
20,ATAAACCA,0.0453
21,ACATGATA,0.315
22,AGCACCAC,-0.214
23,ACATACGT,0.033

row,Sequence,PBM E-score
1,TAGTACGA,0.287
2,TCATATGA,0.101
3,AATCGTCT,0.269
4,GTTTTCTA,-0.0572
5,CCTATTTC,0.095
6,CGATACAG,-0.0796
7,TCCTACGA,0.347
8,AGATGATG,0.216
9,AGCACTAG,0.0299
10,AACACGAA,0.205
11,CGACGCGA,-0.0138
12,CCCATTTA,-0.0213
13,AGGAGGTG,-0.248
14,CGACGTAC,0.322
15,AAAGTGAT,0.397
16,ACTTGTCT,-0.0797
17,AAAGAGGA,-0.237
18,AATTTGCC,-0.136
19,ACGACAAC,0.265
20,TCGGACGA,0.325
21,CGCCGTCC,0.308
22,GTCGTCAA,0.222
23,GCGTACGA,0.317

row,Sequence,PBM E-score
1,CACGGCGG,0.00732
2,ATCGTGCA,0.282
3,CATGTAAG,-0.112
4,AATACGAT,0.276
5,AATTCCGT,0.115
6,AGGGACCG,-0.0817
7,ACTGACGG,-0.0335
8,ATACAACA,0.0798
9,GCGACAAA,0.215
10,ACAACTCG,0.0757
11,AATTACGA,0.186
12,CTATATAC,0.364
13,AAGGCTCG,-0.0968
14,GTCGCGAA,0.188
15,CATGTACG,0.319
16,ATCGTCAG,0.154
17,ATACGACG,0.341
18,CCAAACCG,-0.0285
19,GACGTAGA,0.0745
20,GACGGGAC,-0.171
21,CATTATCC,0.262
22,ATTATCAA,0.193
23,ACTCGGAG,-0.00102

row,Sequence,PBM E-score
1,GTGATCCA,0.132
2,CACTAGCC,0.144
3,GATCCTGC,0.0793
4,AAATCGTC,0.347
5,CAACGACA,0.208
6,CTCACCAC,-0.0754
7,CGTACGTC,0.359
8,CACACGAC,0.295
9,ACGTATGG,0.136
10,GTGTACGA,0.337
11,ATACGTAA,0.24
12,GAGCGATA,0.223
13,GACGACAA,0.347
14,ATAATCAT,0.326
15,ATACGTGG,0.155
16,CTTAGCGC,0.117
17,TCGTGACA,0.354
18,TAGTGAGA,0.0964
19,AATTAATT,0.00666
20,ACGATAGG,0.233
